From PubChem BioAssay AID2314 (National Center for Advancing Translational Sciences (NCATS), 2010)
In all, about 300,000 compounds went through this assay and about 37,000 (12%) were called active. Rule as the data show it: active = max response mostly above about 13% (no sharp cut-off); inactive = mostly below about 14%. The entries come from a sample that favours actives as a whole.

Test: Cycloheximide Counterscreen for Small Molecule Inhibitors of Shiga Toxin; also: read at 38.3 µM for the half of the compounds with a filed dose; 0% is about no effect
Details: cell reporter, cycloheximide protein synthesis inhibition counterscreen; hits give high values

With O=C(c1ccc(F)cc1)n1cc(C(=S)N2CCOCC2)c2ccccc21 as the compound, how does the max response read?
The max response was 7.24% (inactive).

For COc1cc(OC)c2c(-c3cccc(-c4cccc(N)c4)c3)cc(=O)oc2c1, which max response is on record?
Its max response is -2.04% (inactive).

With CN(c1ccccc1)S(=O)(=O)c1ccc(NC(=O)COc2ccccc2)cc1 as the compound, how does the max response read?
The max response was -1.66% (inactive).

With COc1ccc(-c2csc(-c3cccs3)n2)cc1OC as the compound, how does the max response read?
The max response was 59.6% (active).

Which max response does the source give for C=CCn1c(SCC(=O)Nc2nc3ccccc3s2)nnc1-c1ccccc1O here?
Its max response is 6.55% (inactive).

With COc1cc(/C=C(/NC(=O)c2ccccc2)C(=O)Nc2cccc(O)c2)c([N+](=O)[O-])cc1OC as the compound, how does the max response read?
The max response was -3.43% (inactive).

Which max response does the source give for Cc1noc(NS(=O)(=O)c2ccc(NC(=O)c3oc4ccc(F)cc4c3C)cc2)c1C here?
Its max response is -2.38% (inactive).

Which max response does the source give for CC(Nc1nc(C(F)(F)F)nc2ccccc12)c1cccs1 (configuration not stated) here?
The max response was -5.02% (inactive).

With O=C1CCNCCN1[C@H](CO)Cc1ccccc1 as the compound, how does the max response read?
The max response was -1.44% (inactive).

Which max response does the source give for CCOCCCn1c(SCC(=O)Nc2cc(OC)ccc2OC)nc2ccccc2c1=O here?
Its max response is -2.84% (inactive).

Which max response does the source give for Cc1cc(C(=O)CSc2nc(N)cc(=O)[nH]2)c(C)n1-c1cccc(F)c1 here?
The max response was 7.82% (inactive).

With Cc1c(C(=O)Nc2ccccc2)sc2nc3n(c(=O)c12)CCCCC3 as the compound, how does the max response read?
Its max response is 36.1% (active).

Which max response does the source give for O=C(NCC(c1cccs1)N1CCOCC1)c1cc(-c2ccccn2)nc2ccccc12 (configuration not stated) here?
The max response was -1.88% (inactive).

For Cc1ccc(NC(=O)N2CCSc3ccccc32)cc1, which max response is on record?
Its max response is 21.8% (active).

With COc1nc(NC2CCCCC2)nc(N2CCCCCC2)n1 as the compound, how does the max response read?
The max response was 8.36% (inactive).

For CC(C)(C)C1CCC(C(=O)NCC(c2cccs2)N2CCOCC2)CC1 (configuration not stated), which max response is on record?
Its max response is 1.44% (inactive).

For OCCn1c(-c2ccccc2)csc1=Nc1ccccc1, which max response is on record?
The max response was 38.9% (inactive).

With Cc1cc(NC(=O)CN2CCC(O)(c3cccc(F)c3)CC2)no1 as the compound, how does the max response read?
The max response was 4.43% (inactive).

With Cc1cc(C)c(S(=O)(=O)c2ccc(F)cc2C)c(=O)[nH]1 as the compound, how does the max response read?
Its max response is 0.432% (inactive).

For COc1ccc(Nc2ncnc3ccc(Br)cc23)c(OC)c1, which max response is on record?
The max response was 26.7% (active).

With C[C@H](NC(=O)C1CCN(S(=O)(=O)c2ccccc2)CC1)C(=O)NCc1ccccc1 as the compound, how does the max response read?
The max response was -2.6% (inactive).

For O=S(=O)([N-]c1nc2ccccc2nc1-[n+]1ccc(Cc2ccccc2)cc1)c1ccc(Br)s1, which max response is on record?
Its max response is 10.5% (active).

Which max response does the source give for CCC(C(=O)NCc1cccnc1)n1nc(C)c2sc3ccccc3c2c1=O (configuration not stated) here?
Its max response is -10.2% (inactive).

With O=C(c1cccc(-n2cccc2)c1)N1CCN(S(=O)(=O)c2ccc(F)cc2)CC1 as the compound, how does the max response read?
Its max response is 5.03% (inactive).

For O=C(C(Cc1ccccc1)n1cccc1)N1CCN(C2CCCCC2)CC1 (configuration not stated), which max response is on record?
The max response was -4.26% (inactive).

With CCc1c(C)sc(NC(=O)c2cccs2)c1C(N)=O as the compound, how does the max response read?
Its max response is 63.8% (active).

For CSc1nnc(C2CCCN(CC(=O)Nc3ccccc3N3CCOCC3)C2)n1C(C)C (configuration not stated), which max response is on record?
Its max response is -6.84% (inactive).

Which max response does the source give for COc1ccc(OCc2cn3c(C)cc(C)nc3n2)cc1 here?
Its max response is 17.1% (inactive).

Which max response does the source give for O=C1CCCN2N=C(SCC(=O)Nc3ccc(Br)cc3)SC2=N1 here?
Its max response is 7.4% (inactive).

For Cc1cc(C)cc(C(=O)OCC(=O)NCCNC(=O)COC(=O)c2cc(C)cc(C)c2)c1, which max response is on record?
Its max response is 19% (inactive).

With COc1ccccc1CC(=O)Nc1ccc(S(=O)(=O)N2CCCC2)cc1 as the compound, how does the max response read?
The max response was -4.23% (inactive).

With CCCCOC(=O)Nc1nccs1 as the compound, how does the max response read?
Its max response is 18.8% (inactive).

With COc1ccc(C(=O)O)cc1S(=O)(=O)NCc1cccnc1 as the compound, how does the max response read?
The max response was 1.18% (inactive).

With Cc1ccc2cccc(S(=O)(=O)N3CCN(c4ccccc4F)CC3)c2n1 as the compound, how does the max response read?
The max response was -1.96% (inactive).

Which max response does the source give for Cc1cc(C)nc(S/C=C/C(=O)c2ccccc2)n1 here?
The max response was 109% (active).

Which max response does the source give for Cc1nn(C)c(Cl)c1CN1CCC(n2nccc2NC(=O)C2CCCC2)CC1 here?
The max response was -0.568% (inactive).

Which max response does the source give for CC1CCCCN1C(=S)NCc1ccccc1 (configuration not stated) here?
The max response was 0.333% (inactive).

For CCOC(=O)C1(Cc2cccc(OC)c2)CCCN(S(=O)(=O)c2cccnc2)C1 (configuration not stated), which max response is on record?
The max response was -3.01% (inactive).

For Cc1ccc(NC(=O)C(C)c2cccc(C(=O)c3ccccc3)c2)cc1 (configuration not stated), which max response is on record?
Its max response is 26.6% (active).

With COc1ccc2nc(Nc3nc4cc5c(cc4s3)OCCO5)sc2c1 as the compound, how does the max response read?
The max response was 33.1% (active).

With Cc1cnc(NC(=O)CSc2c(Cl)cccc2Cl)s1 as the compound, how does the max response read?
Its max response is 5.96% (inactive).

With CC(=O)N1c2ccc(S(=O)(=O)N3CCC(C(=O)N4CCN(c5ccccc5)CC4)CC3)cc2CC1C (configuration not stated) as the compound, how does the max response read?
Its max response is -2.01% (inactive).

Which max response does the source give for Cc1cccc(NC(=O)c2sc3nc(N4CCOCC4)c4c(c3c2N)CCCC4)c1 here?
The max response was 14.3% (active).

With Cc1ccc(-n2c(C)cc(C(=O)CSc3nnc4ccccn34)c2C)cc1 as the compound, how does the max response read?
The max response was 39.3% (active).

For O=[N+]([O-])c1ccccc1Nc1ccc(O)cc1, which max response is on record?
Its max response is -1.56% (inactive).

Which max response does the source give for CCNc1nc(NC(C)C)nc(N2CC(=O)N(CC(=O)OCC)C2=N)n1 here?
The max response was -5.32% (inactive).

For CCCCCCCN=C(C)c1ccccc1O, which max response is on record?
The max response was -3.52% (inactive).

With CN(C(=O)CCNC(=O)Cn1ccc2ccccc2c1=O)c1ccc(Br)cc1 as the compound, how does the max response read?
Its max response is -6.96% (inactive).

Which max response does the source give for CCC(=O)Nc1nnc(S(=O)(=O)N2CCCc3ccccc32)s1 here?
The max response was 1.29% (inactive).

With COc1cccc(CCNC(=O)c2cccc(NC(=O)C3=C(C)OCCS3)c2)c1 as the compound, how does the max response read?
The max response was 12% (inactive).

With COc1cc2nc(Cl)nc(NCCO)c2cc1OC as the compound, how does the max response read?
Its max response is -1.72% (inactive).

With CN1CCN(C(=O)c2cnn(-c3ccccc3)c2NC(=O)c2ccc([N+](=O)[O-])cc2)CC1 as the compound, how does the max response read?
The max response was -1.78% (inactive).

With O=C(CN1CCN(S(=O)(=O)/C=C/c2ccccc2)CC1)Nc1ccc(N2CCOCC2)cc1 as the compound, how does the max response read?
The max response was -1.05% (inactive).

With O=C(COc1cccc(Cl)c1)NCc1ccccc1 as the compound, how does the max response read?
The max response was 7.99% (inactive).

For Cc1cccc(C)c1OCC(=O)NC(Cc1c[nH]c2ccccc12)C(=O)O (configuration not stated), which max response is on record?
Its max response is -0.482% (inactive).

With COc1ccccc1-c1nnc(SCC(=O)N2CC(C)CC(C)C2)o1 (configuration not stated) as the compound, how does the max response read?
Its max response is 1.31% (inactive).

With C=CCNC(=O)c1cc(-c2ccccc2O)on1 as the compound, how does the max response read?
Its max response is 59.8% (active).
